Reference: paper PMC4102417

Each molecule was assayed on murine 3T3 fibroblasts (assay: primary screen, percent viability or growth; higher = less effect of the substance).
Protocol: Similarly, for measuring the cytotoxicity concentration (CC50) for 3T3 fibroblast cells, cultures were incubated with drugs for 72 hours and developed using Alamar Blue (Alamar Biosciences Inc, Sacramento, CA) as previously described.

Row | Structure (SMILES) | Mammalian (3T3) cell % growth at 10 uM
1 | Nc1nc(N)c2nc(-c3ccccc3)c(N)nc2n1 | 72.7%
2 | CC(=O)OC1CC2C(C)(C)C(=O)CCC2(C)C2CCC3(C)C(c4ccoc4)OC(=O)C4OC43C12C (stereo not shown) | 81.4%
3 | CSc1ccc2c(c1)N(CCC1CCCCN1C)c1ccccc1S2 (stereo not shown) | 45.7%
4 | CC(C)CCCC(C)C1CCC2C3CC(=O)C4CC(O)CCC4(C)C3CCC12C (stereo not shown) | 100%
5 | CC(C)COCC(CN(Cc1ccccc1)c1ccccc1)N1CCCC1.Cl (stereo not shown) | 89.6%
6 | CC(C)C[C@H]1C(=O)N2CCC[C@H]2[C@]2(O)O[C@](NC(=O)[C@@H]3C=C4c5cccc6[nH]c(Br)c(c56)C[C@H]4N(C)C3)(C(C)C)C(=O)N12.CS(=O)(=O)O | 92.1%
7 | Cl.OC(c1cc(C(F)(F)F)nc2c(C(F)(F)F)cccc12)C1CCCCN1 (stereo not shown) | 94.7%
8 | O=c1cc(-c2ccccc2)oc2c(O)c(O)ccc12 | 72.6%
9 | O=C(O)/C=C/c1ccc(O)c(O)c1 | 2.5%
10 | C=CC(C)(O)CCC1C(=C)CC(OC(C)=O)C2C(C)(C)CCCC12C (stereo not shown) | 63.7%
11 | COC(=O)CCC(C)C1CCC2C3C(O)CC4CC(O)CCC4(C)C3CC(O)C12C (stereo not shown) | 81%
12 | OCCN1CCN(CCCN2c3ccccc3Sc3ccc(C(F)(F)F)cc32)CC1 | 100%
13 | COc1cc(O)c2c(c1)C(=O)c1cc(C)cc(O)c1C2=O | 96.8%
14 | CO[C@H]1C[C@H](O[C@H]2[C@H](C)[C@@H](O[C@@H]3O[C@H](C)C[C@H](N(C)C)[C@H]3O)[C@@H](C)C[C@@]3(CO3)C(=O)[C@H](C)[C@@H](O)[C@@H](C)[C@@H](C)OC(=O)[C@@H]2C)O[C@@H](C)[C@@H]1O.O=P(O)(O)O | 100%
15 | NCCc1ccc(O)c(O)c1 | 2.4%
16 | CCCCCCCC/C=C/CCCCCCCCOP(=O)([O-])OCC[N+](C)(C)C | 93.7%
17 | O=C(Nc1ccc([N+](=O)[O-])cc1Cl)c1cc(Cl)ccc1O | 10.5%
18 | CCC1(O)CC(OC2CC(N(C)C)C(O)C(C)O2)c2c(cc3c(c2O)C(=O)c2c(O)ccc(O)c2C3=O)C1C(=O)OC (stereo not shown) | 0.8%
19 | O=c1cc(-c2cc(O)c(O)c(O)c2)oc2cc(O)cc(O)c12 | 100%
20 | C=C1CC[C@@H]2C(CC2(C)C)C(=O)CC[C@H]1O (stereo partly shown) | 2.6%

Row | Structure (SMILES) | Mammalian (3T3) cell % growth at 10 uM
21 | O=C(O)CC[N+](=O)[O-] | 88.6%
22 | CC(C)=CCc1c2c(c3occ(-c4ccc(O)c(O)c4)c(=O)c3c1O)C=CC(C)(C)O2 | 4.1%
23 | Cc1cc2nc3c(=O)[nH]c(=O)nc-3n(C[C@H](O)[C@H](O)[C@H](O)CO)c2cc1C | 0.9%
24 | OCCN1CCN(CCCN2c3ccccc3Sc3ccc(Cl)cc32)CC1 | 66.6%
25 | CC(CC(O)C1OC1(C)C)C1CCC2(C)C3=CCC4C(C)(C)C(=O)CCC4(C)C3CCC12C (stereo not shown) | 100%
26 | CCC1(O)CC2CN(CCc3c([nH]c4ccccc34)C(C(=O)OC)(c3cc4c(cc3OC)N(C)C3C(O)(C(=O)OC)C(OC(C)=O)C5(CC)C=CCN6CCC43C65)C2)C1.O=S(=O)(O)O (stereo not shown) | 36.2%
27 | COc1ccc(-c2cc(=O)c3ccccc3o2)cc1OC | 86.4%
28 | O=c1c(-c2ccc(O)cc2)coc2cc(O)cc(O)c12 | 100%
29 | C=C1C(=O)O[C@H]2[C@H]1CC/C(C)=C/CC[C@@]1(C)O[C@@H]21 | 0.7%
30 | COc1cc([C@@H]2c3cc4c(cc3[C@@H](O[C@@H]3O[C@@H]5CO[C@@H](c6cccs6)O[C@H]5[C@H](O)[C@H]3O)[C@H]3COC(=O)[C@H]23)OCO4)cc(OC)c1O | 50.4%
31 | Clc1ccc(COC(Cn2ccnc2)c2ccc(Cl)cc2Cl)c(Cl)c1 (stereo not shown) | 100%
32 | NC(=O)c1cc([N+](=O)[O-])cc([N+](=O)[O-])c1 | 97.2%
33 | O[C@H]1[C@H]2c3cc4c(cc3CN3CCC(=C[C@@H]1O)[C@H]23)OCO4 | 29.6%
34 | O=C1C=CC(=O)c2c(O)cccc21 | 66.4%
35 | COC(=O)C1(C)CCCC2(C)c3ccc(C(C)C)cc3C(=O)CC12 (stereo not shown) | 91.8%
36 | CCCCCCc1ccc(O)cc1O.Nc1c2ccccc2nc2ccccc12 | 53.7%
37 | CN(C)CCC=C1c2ccccc2CCc2ccccc21 | 100%
38 | CC1OC(=O)C(C(C)C)NC(=O)C(C(C)C)OC(=O)C(C(C)C)NC(=O)C(C)OC(=O)C(C(C)C)NC(=O)C(C(C)C)OC(=O)C(C(C)C)NC(=O)C(C)OC(=O)C(C(C)C)NC(=O)C(C(C)C)OC(=O)C(C(C)C)NC1=O (stereo not shown) | 16.4%
39 | Cc1cc(/C=C/c2ccc3cc(N(C)C)ccc3[n+]2C)c(C)n1-c1ccccc1.O=C([O-])c1cc2ccccc2c(Cc2c(O)c(C(=O)O)cc3ccccc23)c1O | 50%
40 | C=CC(C1=CC(=O)C(OC)=CC1=O)c1ccc(OC)cc1 (stereo not shown) | 1.2%
